# Test results: PubChem BioAssay (Tox21)
# Inconclusive results are not listed. Active and inactive are the calls of the source. Calls follow the shape of the dose curve; as a rule, active = well fitted cell-killing curve with a large enough effect in the repeat runs; inconclusive = weak or mixed curves, or effect the other way; inactive = no such curve, though single readings can be large or run the other way.
# Test: qHTS assay to identify small molecule agonists of the vitamin D receptor (VDR) signaling pathway - cell viability counter screen (AID 743224); also: nearly all actives have a fitted effect of over 50% in size
# Conditions: VDR-bla HEK293T viability, CellTiter-Glo luminescence, 16 h; series mostly up to 62.6 µM
# Outline: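 Cells: VDR-bla, 2,000/well, settled 4 h. Treatment: compounds in DMSO, 16 h, 37C/5% CO2. Readout: CellTiter-Glo luminescence after 30 min RT.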
row,SMILES,outcome
1,Cc1cccc(C)c1NC(=O)CC12CCCN1CCC2,inactive
2,C[C@@H]1C[C@H]2[C@@H]3C[C@H](F)C4=CC(=O)C(Cl)=C[C@]4(C)[C@@]3(F)[C@@H](O)C[C@]2(C)[C@@]1(O)C(=O)CO,inactive
3,C=CC(=O)OCCCl,inactive
4,C[N+]1(CC2COC(c3ccccc3)(c3ccccc3)O2)CCCCC1 (stereo unspecified),inactive
5,CO[Si](C)(OC)c1ccccc1,inactive
6,CC(C)[C@H]1CC[C@@H](C)CC1=O,inactive
7,CCOC(=O)COC(=O)c1ccccc1C(=O)OCC,inactive
8,CCOC(=O)c1cnc2c(cnn2CC)c1NN=C(C)C,inactive
9,CC(=O)c1ccc2ccccc2c1,inactive
10,COc1ccc2cc1Oc1cc3c(cc1OC)CC[N+](C)(C)[C@H]3Cc1ccc(cc1)Oc1c(OC)c(OC)cc3c1[C@@H](C2)[N+](C)(C)CC3,inactive
11,O=S(=O)(O)c1cccc2ccccc12,inactive
12,C1CCC2(CCCCO2)OC1,inactive
13,CC1=NN(c2cc(S(=O)(=O)O)ccc2Cl)C(=O)C1N=Nc1ccccc1 (stereo unspecified),inactive
14,CCN(Cc1ccccc1)c1ccccc1,inactive
15,Cc1ccnc(NS(=O)(=O)c2ccc(N)cc2)n1,inactive
16,O=C(O)Cc1csc(-c2ccc(Cl)cc2)n1,inactive
17,NC(=O)N1c2ccccc2CC(=O)c2ccccc21,inactive
18,Nc1ccn([C@@H]2O[C@H](CO)[C@@H](O)[C@@H]2O)c(=O)n1,inactive
19,CCCCc1nc(Cl)c(CO)n1Cc1ccc(-c2ccccc2-c2nn[nH]n2)cc1,inactive
20,c1ccc2sc(SN3CCOCC3)nc2c1,inactive
21,CCN(C=O)CC,inactive
